In PubChem BioAssay (NCI):
Compounds without any hit were thinned out: in the full panel of roughly 79,000, 15% have a hit. The source made the active and inactive calls. Rule as the data show it: active = growth inhibition above about 70%; inactive = the rest.

Experiment: NCI Yeast Anticancer Drug Screen. Data for the mec2-1 strain (AID 157)
Conditions: S. cerevisiae mec2-1 strain, at 50.0 µM (retest, dose inferred, filed as 5.0), stronger effect = higher value
Method in brief: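 Test agents were screened against the mec2-1 yeast strain, with defined DNA repair or cell cycle alteration. Growth was scored as inhibition against vehicle-only controls.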

| Compound | growth inhibition |
| --- | --- |
| CC(CN(C)C)C(=O)/C=C/c1ccc(Cl)c(Cl)c1 (configuration not stated) | -10% (inactive) |
| CCCCCCNCCCNc1c2cc(OC)ccc2nc2cccc([N+](=O)[O-])c12 | 98% (active) |
| NC(=S)N1N=C2c3ccccc3CC[C@H]2[C@@H]1c1ccc(Cl)cc1 | 90% (active) |
| C/C(=N/NC(=S)Nc1ccccc1C)c1ccccn1 | 1% (inactive) |
| O=C1/C(=C/c2ccc(Cl)c(Cl)c2)CNC/C1=C\c1ccc(Cl)c(Cl)c1 | 74% (active) |
| CC(C)OP(=O)(OC(C)C)C(=NCCO)NNc1ccc([N+](=O)[O-])cc1 | 33% (inactive) |
| N#CCC(=O)N/N=C(\c1ccccc1)C(c1ccccc1)C1(O)C(=O)Nc2c(Cl)ccc(Cl)c21 (configuration not stated) | 36% (inactive) |
| CC(C)(CN1CCCCC1)C(=O)CC(SCCS(=O)(=O)O)c1ccccc1 (configuration not stated) | -3% (inactive) |
| COC1=CCC23C(=O)C=CC(=O)C2(C1)C(=O)c1ccccc1C3=O (configuration not stated) | 88% (active) |
| CCCCN(CCCC)c1ccc(N=Nc2ccc(S(=O)(=O)O)cc2)cc1 | 98% (active) |
| c1ccc2nc3c(nc2c1)sc1ccccc13 | 8% (inactive) |
| O=C1c2ccccc2-c2ccc(N=Cc3ccccc3)cc21 | 21% (inactive) |
| CNC(=S)N/N=C(/C)CCC/C(C)=N/NC(=S)NC | 55% (inactive) |
| Nc1ccc(/C=C/c2ccc3cccnc3c2)cc1 | 17% (inactive) |
| COc1ccc2c3c1OC(C)C31CC(=O)CCC1CC2 (configuration not stated) | 2% (inactive) |
| CCOC(=O)Nc1ccc(C)c(NC(=O)OCC)c1 | 14% (inactive) |
| CCN(CC)CCNc1ccc2nc(C)n3c4ccc(OC)cc4c(=O)c1c23 | 52% (inactive) |
| C[N+](C)([O-])CCCNc1c2ccccc2nc2cccc([N+](=O)[O-])c12 | 95% (active) |

| Compound | growth inhibition |
| --- | --- |
| O=C(c1cc(=O)c2ccc(O)cc2o1)c1ccc(Cl)cc1Cl | 95% (active) |
| CCCNC(=O)OCc1c(COC(=O)NCCC)c(-c2ccc(Cl)c(Cl)c2)n2c1CCC2 | 25% (inactive) |
| O=C(Cc1ccccc1)NN1C(=O)C(Cl)C1c1cc(Br)cc(Br)c1O (configuration not stated) | 94% (active) |
| CCOC(=O)C(Cc1c2ccccc2cc2ccccc12)(NC(C)=O)C(=O)OCC | 27% (inactive) |
| O=[N+]([O-])/C=C/c1cc2ccc3ccccc3c2[nH]1 | 98% (active) |
| Fc1ccc(Nc2ccc3ccccc3c2)cc1 | 84% (active) |
| O=S1(=O)CCC2=CC(C(F)(F)F)=CC(C(F)(F)F)=CN21 | 97% (active) |
| O=C(Cc1ccccc1)NNc1nc(NNC(=O)c2ccncc2)nc(Nc2ccc([N+](=O)[O-])cc2)n1 | 18% (inactive) |
| CCCCS/C(=C(/C#N)C(N)=O)c1cc2c([nH]1)CCCC2 | 13% (inactive) |
| O=C(O)c1ccccc1C(=O)OC1CCc2ccccc2C1 (configuration not stated) | 26% (inactive) |
| CCOC(=O)/C(=C\c1cccc(C)c1)C(C)=O | 96% (active) |
| NC(=S)N/N=C1\c2ccccc2CCC1CCC1(O)CCc2ccccc2C1=O (configuration not stated) | 55% (inactive) |
| Cc1cccc2c(Cl)c3cccc(C)c3nc12 | 25% (inactive) |
| CC(C)OC(=O)NNc1c(Cl)cc(Cl)cc1Cl | 10% (inactive) |
| Nc1ccc2c(c1)C(=O)c1c(F)cccc1-2 | -25% (inactive) |
| N#CSCC1COc2ccccc2O1 (configuration not stated) | 91% (active) |
| Cc1ccc(S(=O)(=O)NC(=O)C2C(=O)CC3(CCCCC3)CC2=O)cc1 | 26% (inactive) |
| CC1=NN(C(=O)c2ccccc2O)C(=O)/C1=C/c1ccco1 | 93% (active) |

Same assay, conditions: S. cerevisiae mec2-1 strain, at 50.0 µM, stronger effect = higher value

| Compound | growth inhibition |
| --- | --- |
| CC(CN(C)C)C(=O)/C=C/c1ccc(Cl)c(Cl)c1 (configuration not stated) | 99.4% (active) |
| CCCCCCNCCCNc1c2cc(OC)ccc2nc2cccc([N+](=O)[O-])c12 | 96.4% (active) |
| NC(=S)N1N=C2c3ccccc3CC[C@H]2[C@@H]1c1ccc(Cl)cc1 | 85.8% (active) |
| C/C(=N/NC(=S)Nc1ccccc1C)c1ccccn1 | 47% (inactive) |
| O=C1/C(=C/c2ccc(Cl)c(Cl)c2)CNC/C1=C\c1ccc(Cl)c(Cl)c1 | 89.8% (active) |
| CC(C)OP(=O)(OC(C)C)C(=NCCO)NNc1ccc([N+](=O)[O-])cc1 | 28.1% (inactive) |
| N#CCC(=O)N/N=C(\c1ccccc1)C(c1ccccc1)C1(O)C(=O)Nc2c(Cl)ccc(Cl)c21 (configuration not stated) | 41% (inactive) |
| CC(C)(CN1CCCCC1)C(=O)CC(SCCS(=O)(=O)O)c1ccccc1 (configuration not stated) | -12.1% (inactive) |
| COC1=CCC23C(=O)C=CC(=O)C2(C1)C(=O)c1ccccc1C3=O (configuration not stated) | 55.5% (inactive) |
| CCCCN(CCCC)c1ccc(N=Nc2ccc(S(=O)(=O)O)cc2)cc1 | 90.7% (active) |
| c1ccc2nc3c(nc2c1)sc1ccccc13 | 31.9% (inactive) |
| O=C1c2ccccc2-c2ccc(N=Cc3ccccc3)cc21 | 5% (inactive) |
| CNC(=S)N/N=C(/C)CCC/C(C)=N/NC(=S)NC | 43.4% (inactive) |
| Nc1ccc(/C=C/c2ccc3cccnc3c2)cc1 | 1.95% (inactive) |
| COc1ccc2c3c1OC(C)C31CC(=O)CCC1CC2 (configuration not stated) | 14.7% (inactive) |
| CCOC(=O)Nc1ccc(C)c(NC(=O)OCC)c1 | 6% (inactive) |
| CCN(CC)CCNc1ccc2nc(C)n3c4ccc(OC)cc4c(=O)c1c23 | 22.8% (inactive) |
| C[N+](C)([O-])CCCNc1c2ccccc2nc2cccc([N+](=O)[O-])c12 | 88% (active) |

| Compound | growth inhibition |
| --- | --- |
| O=C(c1cc(=O)c2ccc(O)cc2o1)c1ccc(Cl)cc1Cl | 85.2% (active) |
| CCCNC(=O)OCc1c(COC(=O)NCCC)c(-c2ccc(Cl)c(Cl)c2)n2c1CCC2 | 41.1% (inactive) |
| O=C(Cc1ccccc1)NN1C(=O)C(Cl)C1c1cc(Br)cc(Br)c1O (configuration not stated) | 97.3% (active) |
| CCOC(=O)C(Cc1c2ccccc2cc2ccccc12)(NC(C)=O)C(=O)OCC | 75.5% (active) |
| O=[N+]([O-])/C=C/c1cc2ccc3ccccc3c2[nH]1 | 98.8% (active) |
| Fc1ccc(Nc2ccc3ccccc3c2)cc1 | 90.2% (active) |
| O=S1(=O)CCC2=CC(C(F)(F)F)=CC(C(F)(F)F)=CN21 | 97.9% (active) |
| O=C(Cc1ccccc1)NNc1nc(NNC(=O)c2ccncc2)nc(Nc2ccc([N+](=O)[O-])cc2)n1 | 47% (inactive) |
| CCCCS/C(=C(/C#N)C(N)=O)c1cc2c([nH]1)CCCC2 | 62.4% (inactive) |
| O=C(O)c1ccccc1C(=O)OC1CCc2ccccc2C1 (configuration not stated) | 50.1% (inactive) |
| CCOC(=O)/C(=C\c1cccc(C)c1)C(C)=O | 93.5% (active) |
| NC(=S)N/N=C1\c2ccccc2CCC1CCC1(O)CCc2ccccc2C1=O (configuration not stated) | 88.2% (active) |
| Cc1cccc2c(Cl)c3cccc(C)c3nc12 | -15.9% (inactive) |
| CC(C)OC(=O)NNc1c(Cl)cc(Cl)cc1Cl | 3.15% (inactive) |
| Nc1ccc2c(c1)C(=O)c1c(F)cccc1-2 | 38.6% (inactive) |
| N#CSCC1COc2ccccc2O1 (configuration not stated) | 90.8% (active) |
| Cc1ccc(S(=O)(=O)NC(=O)C2C(=O)CC3(CCCCC3)CC2=O)cc1 | 30.1% (inactive) |
| CC1=NN(C(=O)c2ccccc2O)C(=O)/C1=C/c1ccco1 | 87.2% (active) |
